Reference: PubChem BioAssay
Results filed as inconclusive are left out. Calls of active or inactive are those of the source. Rule as the data show it, unless noted: active = response above about 15%; inactive = the rest.

How the values were obtained:
[1] = yeast TOR pathway RPL19A-GFP modulators, primary screen, cell-based, S. cerevisiae, multiplex flow cytometry (AID 1862; in the data active = percent of DMSO control GFP below about 86%;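 also: lower values mimic rapamycin by blocking the RPL19A rise seen in DMSO cells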); settings: S. cerevisiae RPL19A-GFP strain, flow cytometry fluorescence, 3 h; at 10 µM; stronger effect = lower value
[2] = modulators of MEP2-GFP levels in yeast, primary screen, S. cerevisiae, multiplex flow cytometry (AID 1867;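 active = GFP response, as percent of the DMSO control, above the screen-wide mean plus 3 SD, about 139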;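 also: median GFP channel fluorescence of barcode-gated MEP2-GFP cells measured by flow cytometry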); settings: S. cerevisiae MEP2-GFP strain, 3 h, at 10 µM, stronger effect = higher value, 100% means same as DMSO wells
[3] = modulators of CIT2-GFP expression in yeast, primary screen, S. cerevisiae, GFP fusion, multiplex flow cytometry (AID 1870;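 active = percent response above a set limit, the screen-wide mean plus 3 SD, cut at about 130% in these data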;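 also: barcoded CIT2-GFP strain pooled with four other GFP strains with rapamycin as positive control; median GFP fluorescence per well over plate mean of DMSO wells so 100% = DMSO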); settings: 3 h, at 10 µM, stronger effect = higher value
[4] = modulators of LAP4-GFP expression in yeast, primary screen, S. cerevisiae, multiplex flow cytometry (AID 1873;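 active = GFP signal, as percent of the solvent control, above the screen mean plus 3 SD, about 149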); settings: 3 h, at 10 µM, stronger effect = higher value
[5] = modulators of AGP1-GFP expression in yeast TOR pathway, primary screen, cell-based, multiplex flow cytometry, S. cerevisiae (AID 1887;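 active = GFP signal above the screen-wide mean plus 3 SD, that is over about 124.5% of the solvent control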;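 also: AGP1-GFP fusion strain of S. cerevisiae within a five-strain barcoded multiplex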); settings: 3 h, at 10 µM, stronger effect = higher value
[6] = inhibitors of CD8+ T cell-vesicle binding, pilot screen, LFA-1/ICAM-1 modulator project, MLPCN validation set, flow cytometry (AID 2523;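 active = response below a set limit, under 55% cells CD8-positive and vesicle-bound, and CD8 cells' 90th-percentile brightness under 279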;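 as to vesicle binding response: mean PE anti-B7-1 fluorescence of CD8+ cells relative to row control; 100% = QL9-loaded vesicles with DMSO vehicle in the same plate row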); settings: 2C mouse CD8+ T cells, at 7 µM, stronger effect = lower value; double positive events: measured here: CD8+/vesicle+ event percentage
[7] = target: Integrin beta-1 (Homo sapiens) + Integrin alpha-4 (Homo sapiens) (UniProt P13612+P05556); assay: inhibition of HUTS-21 binding to VLA-4, pilot screen, VLA-4 allosteric modulator project, U937 cells, HUTS-21 mAb, flow cytometry, validation set (AID 2674;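 active = inhibition above 50%, about 3 SD of the validation set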;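 also: antibody binding induced by the VLA-4 ligand LDV present at three times its Kd; 0% = LDV ligand with antibody and no compound and 100% = antibody without LDV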); settings: HUTS-21 LIBS mAb binding, at 6.7 µM, stronger effect = higher value, binding induced by LDV ligand
Integrin beta-1 (Homo sapiens) + Integrin alpha-4 (Homo sapiens), sequence (P05556 whole entry, looked up): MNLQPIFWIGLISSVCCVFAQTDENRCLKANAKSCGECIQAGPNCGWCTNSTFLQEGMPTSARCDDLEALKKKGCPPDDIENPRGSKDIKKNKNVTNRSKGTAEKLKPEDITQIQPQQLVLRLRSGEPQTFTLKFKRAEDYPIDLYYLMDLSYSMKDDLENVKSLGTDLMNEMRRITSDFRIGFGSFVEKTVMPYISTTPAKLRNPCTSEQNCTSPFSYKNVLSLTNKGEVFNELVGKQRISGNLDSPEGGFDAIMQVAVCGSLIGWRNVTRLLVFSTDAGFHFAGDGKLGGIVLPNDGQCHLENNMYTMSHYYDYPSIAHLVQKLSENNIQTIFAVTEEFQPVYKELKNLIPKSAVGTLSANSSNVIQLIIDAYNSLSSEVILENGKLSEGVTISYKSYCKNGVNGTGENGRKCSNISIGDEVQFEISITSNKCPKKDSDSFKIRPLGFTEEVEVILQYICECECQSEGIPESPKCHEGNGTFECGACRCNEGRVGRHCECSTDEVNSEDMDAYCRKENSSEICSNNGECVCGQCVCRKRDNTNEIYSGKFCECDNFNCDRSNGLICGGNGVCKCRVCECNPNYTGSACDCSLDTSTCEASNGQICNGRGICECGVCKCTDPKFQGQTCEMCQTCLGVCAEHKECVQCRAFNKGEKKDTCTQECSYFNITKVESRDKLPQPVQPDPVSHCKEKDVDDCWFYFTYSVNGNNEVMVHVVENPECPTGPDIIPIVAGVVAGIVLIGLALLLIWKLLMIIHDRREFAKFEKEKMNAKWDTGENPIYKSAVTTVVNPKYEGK
Integrin beta-1 (Homo sapiens) + Integrin alpha-4 (Homo sapiens), sequence (P13612 whole entry, looked up): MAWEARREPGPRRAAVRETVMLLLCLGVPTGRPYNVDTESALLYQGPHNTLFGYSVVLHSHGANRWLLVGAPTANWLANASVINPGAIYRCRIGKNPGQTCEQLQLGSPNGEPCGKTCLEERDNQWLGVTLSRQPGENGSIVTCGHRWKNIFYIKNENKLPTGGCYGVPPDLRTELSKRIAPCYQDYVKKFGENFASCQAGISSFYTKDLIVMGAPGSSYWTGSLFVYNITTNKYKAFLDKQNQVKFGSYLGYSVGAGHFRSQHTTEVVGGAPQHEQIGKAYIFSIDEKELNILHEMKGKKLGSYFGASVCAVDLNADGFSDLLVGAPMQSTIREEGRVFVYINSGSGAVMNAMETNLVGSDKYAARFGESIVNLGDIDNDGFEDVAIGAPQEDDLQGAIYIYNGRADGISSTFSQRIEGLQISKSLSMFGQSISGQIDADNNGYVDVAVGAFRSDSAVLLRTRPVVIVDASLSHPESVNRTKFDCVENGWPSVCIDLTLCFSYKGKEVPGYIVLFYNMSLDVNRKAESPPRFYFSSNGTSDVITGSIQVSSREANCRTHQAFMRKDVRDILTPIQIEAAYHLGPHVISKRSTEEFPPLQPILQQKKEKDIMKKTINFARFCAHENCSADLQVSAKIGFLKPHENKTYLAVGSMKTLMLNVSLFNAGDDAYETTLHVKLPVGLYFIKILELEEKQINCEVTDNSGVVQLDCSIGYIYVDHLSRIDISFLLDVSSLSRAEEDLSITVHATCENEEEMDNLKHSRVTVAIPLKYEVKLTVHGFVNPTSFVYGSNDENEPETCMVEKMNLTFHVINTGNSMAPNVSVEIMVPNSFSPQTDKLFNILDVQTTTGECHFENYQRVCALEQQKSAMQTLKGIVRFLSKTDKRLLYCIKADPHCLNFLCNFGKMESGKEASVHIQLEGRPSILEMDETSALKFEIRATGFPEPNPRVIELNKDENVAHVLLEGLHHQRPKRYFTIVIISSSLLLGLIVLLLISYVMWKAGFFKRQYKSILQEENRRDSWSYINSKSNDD

[8] = superoxide lowering in aged yeast cells, pilot screen, validation compound set (AID 2706;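 active = superoxide response below 65% of plate, a cut near 3 SD across the whole screen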;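 also: yeast exposed to compound for one week at 30 degrees C before staining; 100% = mean of all compound wells on the same plate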); settings: S. cerevisiae aging, superoxide DHE fluorescence; at 10 µM; stronger effect = lower value
[9] = target: Beta-adrenergic receptor kinase 1 (Homo sapiens) (UniProt P25098); assay: GRK2 binders displacing RNA aptamer, biochemical, validation, human GRK2, bead flow cytometry (AID 488806;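 active = aptamer binding inhibition above 30%, about 3 SD of noise from non-fluorescent compounds; inactive = inhibition at or below 30%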); settings: bead-bound GRK2, FAM-aptamer displacement, at 10 µM, stronger effect = higher value
Beta-adrenergic receptor kinase 1 (Homo sapiens), sequence (P25098 whole entry, looked up): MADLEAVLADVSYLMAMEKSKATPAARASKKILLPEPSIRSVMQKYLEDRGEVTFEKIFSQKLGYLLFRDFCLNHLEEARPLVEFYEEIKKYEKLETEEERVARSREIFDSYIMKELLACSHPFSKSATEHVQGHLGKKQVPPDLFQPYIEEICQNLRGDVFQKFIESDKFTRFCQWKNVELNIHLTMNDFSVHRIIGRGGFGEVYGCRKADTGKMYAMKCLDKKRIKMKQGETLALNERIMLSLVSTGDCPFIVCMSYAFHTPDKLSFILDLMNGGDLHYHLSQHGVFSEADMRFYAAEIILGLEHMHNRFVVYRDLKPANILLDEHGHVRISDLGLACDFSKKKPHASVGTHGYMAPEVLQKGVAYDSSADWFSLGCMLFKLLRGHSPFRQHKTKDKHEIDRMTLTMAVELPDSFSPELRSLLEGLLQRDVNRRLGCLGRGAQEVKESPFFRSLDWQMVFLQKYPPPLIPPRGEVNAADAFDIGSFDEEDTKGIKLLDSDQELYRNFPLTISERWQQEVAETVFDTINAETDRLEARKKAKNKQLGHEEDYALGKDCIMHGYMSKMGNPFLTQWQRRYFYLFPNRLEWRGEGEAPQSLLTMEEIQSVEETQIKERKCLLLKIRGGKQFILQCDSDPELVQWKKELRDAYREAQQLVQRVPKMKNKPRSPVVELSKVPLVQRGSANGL

[10] = target: Beta-2 adrenergic receptor (Homo sapiens) (UniProt P07550); assay: beta2AR agonists driving receptor internalization, pilot screen, cell-based, FAP fluorogen, flow cytometry, validation set (AID 504459;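 active = percent response above 42, roughly 3 SD of non-fluorescent test compounds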;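 also: agonist-driven loss of surface beta2AR via internalization measured by FAP dye flow cytometry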); settings: Am2.2-beta2AR cells, FAP surface receptor flow cytometry; at 10 µM; stronger effect = higher value
Beta-2 adrenergic receptor (Homo sapiens), sequence (P07550 whole entry, looked up): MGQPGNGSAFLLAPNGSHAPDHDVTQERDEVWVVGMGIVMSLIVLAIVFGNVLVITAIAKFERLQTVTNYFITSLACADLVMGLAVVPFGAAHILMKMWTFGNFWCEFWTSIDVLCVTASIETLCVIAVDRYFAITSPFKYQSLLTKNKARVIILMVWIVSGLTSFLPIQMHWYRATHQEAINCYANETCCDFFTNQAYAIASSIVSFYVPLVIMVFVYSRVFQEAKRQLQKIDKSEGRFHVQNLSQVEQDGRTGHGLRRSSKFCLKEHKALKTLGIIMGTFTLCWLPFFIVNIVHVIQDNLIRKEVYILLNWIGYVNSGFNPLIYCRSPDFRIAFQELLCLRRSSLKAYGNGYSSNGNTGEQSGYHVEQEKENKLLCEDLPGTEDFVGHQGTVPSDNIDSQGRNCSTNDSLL

[11] = target: AP-2 complex subunit beta (Homo sapiens) (UniProt P63010); assay: inhibitors of arrestin peptide binding to AP2, pilot screen, biochemical, validation set, GST-AP2 beads, flow cytometry (AID 504541;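 active = inhibition above 54%, about 3 SD of non-fluorescent compounds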;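 also: AP2 carries R879A mutation and is captured from E. coli lysate; bead-bound FITC arrestin peptide fluorescence measuring arrestin peptide binding to AP2; 0% = DMSO wells and 100% = excess unlabeled arrestin peptide control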); settings: FITC arrestin peptide, at 10 µM, stronger effect = higher value, AP2 beta2 appendage fragment, R879A mutant
AP-2 complex subunit beta (Homo sapiens), sequence (P63010 whole entry, looked up, the tested form may be a part, one chain of several): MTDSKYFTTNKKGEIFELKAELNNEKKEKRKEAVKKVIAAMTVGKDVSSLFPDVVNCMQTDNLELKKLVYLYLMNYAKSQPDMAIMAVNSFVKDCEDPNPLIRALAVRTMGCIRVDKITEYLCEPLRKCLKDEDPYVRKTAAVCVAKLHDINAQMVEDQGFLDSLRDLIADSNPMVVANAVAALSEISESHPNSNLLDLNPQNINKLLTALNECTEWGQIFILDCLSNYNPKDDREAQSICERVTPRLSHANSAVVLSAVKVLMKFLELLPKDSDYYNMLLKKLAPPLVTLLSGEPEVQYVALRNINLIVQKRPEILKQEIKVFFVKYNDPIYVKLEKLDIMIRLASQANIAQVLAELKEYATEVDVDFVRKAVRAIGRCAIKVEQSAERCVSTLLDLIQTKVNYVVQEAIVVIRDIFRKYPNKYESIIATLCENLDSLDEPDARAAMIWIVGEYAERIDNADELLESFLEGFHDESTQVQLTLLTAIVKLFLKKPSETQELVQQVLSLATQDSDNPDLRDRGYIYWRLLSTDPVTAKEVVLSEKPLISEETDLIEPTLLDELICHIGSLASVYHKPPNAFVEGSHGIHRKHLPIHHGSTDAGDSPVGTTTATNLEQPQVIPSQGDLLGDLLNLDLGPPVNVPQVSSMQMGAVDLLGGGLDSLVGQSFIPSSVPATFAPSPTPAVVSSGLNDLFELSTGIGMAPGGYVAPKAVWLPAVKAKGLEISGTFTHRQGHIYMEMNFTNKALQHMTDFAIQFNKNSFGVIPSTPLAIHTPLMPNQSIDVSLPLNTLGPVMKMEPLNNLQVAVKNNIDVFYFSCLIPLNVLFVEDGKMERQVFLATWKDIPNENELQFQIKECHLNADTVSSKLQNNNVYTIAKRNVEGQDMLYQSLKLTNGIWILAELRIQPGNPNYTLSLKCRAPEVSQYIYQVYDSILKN

[12] = yeast V-ATPase proton transport modulators, S. cerevisiae, pHLuorin, HTS validation (AID 504600);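 also: plate controls were DMSO for no effect and reference compound for full effect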; settings: S. cerevisiae pHLuorin cytosolic pH, at 10 µM, stronger effect = higher value
[13] = tested on: anti-desmoglein-3 scFv antibody binding to human DSG3; assay: inhibitors of anti-DSG3 scFv binding to DSG3, pilot screen, biochemical, validation compound set, bead-based, flow cytometry (AID 588368;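 active = binding below the plate cutoff, the plate median minus 3 SD, with a reading above zero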;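 also: signal is the median channel fluorescence of bead-bound GFP antibody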); settings: Protein G beads, DSG3-Fc, scFv-GFP binding, at 10 µM, stronger effect = lower value
[14] = inhibitors of fungal efflux pumps CDR1, CDR2, MDR1, pilot screen, validation compound set, multiplex, phenotypic (AID 588506;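 active = efflux inhibition above 0.42, the validation set average plus 4 SD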;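 also: Nile Red retained in cells so higher fluorescence means more efflux inhibition; 0 = negative control wells and 1 = enniatin B 25 µM full block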); settings: S. cerevisiae pump-expressing triplex, Nile Red efflux flow cytometry; at 10 µM; stronger effect = higher value; the pumps come from Candida albicans
[15] = target: ATP-binding cassette sub-family B member 6 (Homo sapiens) (UniProt Q9NP58); assay: ABCB6 transporter inhibitors, pilot screen, K562-ABCB6 cells, flow cytometry, validation set (AID 588550;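 active = inhibition above the screen-wide mean plus 3 SD, about 51%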;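 also: 0% = DMSO wells and 100% = benzethonium chloride 70 µM positive control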); settings: K562-ABCB6 porphyrin accumulation, 1 h, at 10 µM, stronger effect = higher value
ATP-binding cassette sub-family B member 6 (Homo sapiens), sequence (Q9NP58 whole entry, looked up): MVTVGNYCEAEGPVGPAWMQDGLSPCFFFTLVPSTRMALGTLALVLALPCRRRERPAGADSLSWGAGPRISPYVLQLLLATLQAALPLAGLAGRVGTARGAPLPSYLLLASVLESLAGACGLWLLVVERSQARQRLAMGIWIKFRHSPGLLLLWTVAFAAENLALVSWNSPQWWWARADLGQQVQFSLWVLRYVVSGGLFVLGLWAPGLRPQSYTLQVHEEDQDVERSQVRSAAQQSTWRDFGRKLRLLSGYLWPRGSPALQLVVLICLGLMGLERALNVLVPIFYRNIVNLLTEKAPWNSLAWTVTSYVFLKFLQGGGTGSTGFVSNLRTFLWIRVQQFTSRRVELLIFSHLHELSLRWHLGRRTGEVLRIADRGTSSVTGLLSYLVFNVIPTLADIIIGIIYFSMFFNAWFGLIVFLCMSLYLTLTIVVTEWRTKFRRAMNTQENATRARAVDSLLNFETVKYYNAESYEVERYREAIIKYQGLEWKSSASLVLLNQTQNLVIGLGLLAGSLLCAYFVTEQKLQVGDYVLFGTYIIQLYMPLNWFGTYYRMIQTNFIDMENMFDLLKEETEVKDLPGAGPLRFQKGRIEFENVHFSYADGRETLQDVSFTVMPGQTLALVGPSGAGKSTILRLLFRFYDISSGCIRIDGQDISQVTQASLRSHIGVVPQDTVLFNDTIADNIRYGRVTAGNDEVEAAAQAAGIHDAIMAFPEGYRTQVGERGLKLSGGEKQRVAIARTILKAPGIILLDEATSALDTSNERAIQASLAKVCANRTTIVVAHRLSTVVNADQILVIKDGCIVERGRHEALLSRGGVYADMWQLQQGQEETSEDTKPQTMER

[16] = promoters of myeloid differentiation in arrested cells, primary screen, cell-based, GFP/MAC1 double positive, flow cytometry, validation set (AID 588685;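 active = differentiation response of at least 50%, scaled between solvent and reference control, from cells with both markers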;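 also: compound exposure lasts four days before antibody staining and flow analysis; 0% = DMSO wells and 100% = 5 µM fulvestrant positive control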); settings: ER-HoxA9 marrow cells, stronger effect = higher value, normalized: vehicle 0, fulvestrant 100

Cc1nc(C2CC(=O)OC23CCCCC3)cs1 (stereo not drawn)
inactive: percent of DMSO control GFP [1] 94.4% | GFP response vs DMSO [2] 106% | percent response of DMSO control [3] 94.8% | GFP response vs DMSO [4] 116% | GFP response, % of DMSO [5] 94% | vesicle binding response [6] 136% | inhibition [7] -0.43% | superoxide response (% of plate) [8] 104% | aptamer binding inhibition [9] 9% | response [10] -0.69% | inhibition [11] -1.27% | response [12] 1.08% | binding (% of control) [13] 98.7% | efflux inhibition (fraction of control) [14] -0.24 | inhibition [15] 7% | differentiation response [16] -20%
61.4%: double positive events [6]

CC(C)(CO)CNC(=O)CC1C(=O)NCCN1CC(c1ccccc1)c1ccccc1 (stereo not drawn)
inactive: percent of DMSO control GFP [1] 97.8% | GFP response vs DMSO [2] 106% | percent response of DMSO control [3] 86.3% | GFP response vs DMSO [4] 114% | GFP response, % of DMSO [5] 96% | vesicle binding response [6] 7860% | inhibition [7] 3.67% | superoxide response (% of plate) [8] 115% | aptamer binding inhibition [9] -1% | response [10] -3.26% | inhibition [11] -0.19% | response [12] 0.18% | binding (% of control) [13] 99.5% | efflux inhibition (fraction of control) [14] 0.05 | inhibition [15] 7% | differentiation response [16] -8.8%
65.3%: double positive events [6]

Cc1ccccc1C(=O)NNc1ncnc2c1cnn2C
64.9%: double positive events [6]
inactive: percent of DMSO control GFP [1] 104% | GFP response vs DMSO [2] 103% | percent response of DMSO control [3] 91.2% | GFP response vs DMSO [4] 103% | GFP response, % of DMSO [5] 112% | vesicle binding response [6] 146% | inhibition [7] 3.99% | superoxide response (% of plate) [8] 104% | aptamer binding inhibition [9] -2% | response [10] -18.4% | inhibition [11] 15.7% | response [12] -4.35% | binding (% of control) [13] 107% | efflux inhibition (fraction of control) [14] 0.08 | inhibition [15] -17% | differentiation response [16] 6.83%

O=C(/C=C/c1ccccc1)NCC1(c2ccccc2)CCOCC1
inactive: percent of DMSO control GFP [1] 101% | GFP response vs DMSO [2] 104% | percent response of DMSO control [3] 101% | GFP response vs DMSO [4] 117% | GFP response, % of DMSO [5] 103% | vesicle binding response [6] 255% | inhibition [7] -18.2% | superoxide response (% of plate) [8] 99.2% | aptamer binding inhibition [9] -1% | response [10] -8.35% | response [12] -9.57% | binding (% of control) [13] 97% | efflux inhibition (fraction of control) [14] -0.21 | inhibition [15] 3% | differentiation response [16] -15.2%
64.3%: double positive events [6]
active: inhibition [11] 63.9%

CCc1cc(=O)oc2cc3occ(-c4ccc(OC)c(F)c4)c3cc12
60.2%: double positive events [6]
active: efflux inhibition (fraction of control) [14] 0.63
inactive: percent of DMSO control GFP [1] 96.8% | GFP response vs DMSO [2] 116% | percent response of DMSO control [3] 111% | GFP response vs DMSO [4] 93% | GFP response, % of DMSO [5] 87.7% | vesicle binding response [6] 260% | inhibition [7] 16.2% | superoxide response (% of plate) [8] 88% | aptamer binding inhibition [9] -1% | response [10] 25.5% | inhibition [11] 6.17% | response [12] 0.45% | binding (% of control) [13] 107% | inhibition [15] 15% | differentiation response [16] 10.6%

CC1(C)C(C=C(Cl)Cl)C1C(=O)N1CCN(Cc2ccccc2)CC1 (stereo not drawn)
inactive: percent of DMSO control GFP [1] 103% | GFP response vs DMSO [2] 99.3% | percent response of DMSO control [3] 104% | GFP response vs DMSO [4] 89.4% | GFP response, % of DMSO [5] 103% | vesicle binding response [6] 329% | inhibition [7] -6.68% | superoxide response (% of plate) [8] 102% | aptamer binding inhibition [9] 3% | response [10] -1.88% | inhibition [11] 5.16% | response [12] -5.4% | binding (% of control) [13] 93.5% | efflux inhibition (fraction of control) [14] -0.01 | inhibition [15] 13% | differentiation response [16] -9.53%
66.3%: double positive events [6]

CC1(C)CC(c2csc(N)n2)CCO1 (stereo not drawn)
inactive: percent of DMSO control GFP [1] 103% | GFP response vs DMSO [2] 106% | percent response of DMSO control [3] 106% | GFP response vs DMSO [4] 86.8% | GFP response, % of DMSO [5] 101% | vesicle binding response [6] 915% | inhibition [7] 1.62% | superoxide response (% of plate) [8] 101% | aptamer binding inhibition [9] 3% | response [10] -0.12% | inhibition [11] 8.95% | response [12] -0.04% | binding (% of control) [13] 93.3% | efflux inhibition (fraction of control) [14] -0.14 | inhibition [15] -3% | differentiation response [16] -4.64%
65.9%: double positive events [6]

NC(N)=N/N=C/c1c(Cl)cccc1Cl
67.2%: double positive events [6]
inactive: percent of DMSO control GFP [1] 102% | GFP response vs DMSO [2] 105% | percent response of DMSO control [3] 105% | GFP response vs DMSO [4] 101% | GFP response, % of DMSO [5] 108% | vesicle binding response [6] 169% | inhibition [7] -11.8% | superoxide response (% of plate) [8] 81.5% | aptamer binding inhibition [9] -4% | response [10] -0.34% | inhibition [11] 5.82% | response [12] -3.91% | binding (% of control) [13] 99.4% | efflux inhibition (fraction of control) [14] -0.085 | inhibition [15] -5% | differentiation response [16] -13.3%

CCOC(=O)C1=C(C)N[C@@]2(O)c3ccccc3C(=O)[C@@]12O
inactive: percent of DMSO control GFP [1] 102% | GFP response vs DMSO [2] 106% | percent response of DMSO control [3] 106% | GFP response vs DMSO [4] 92.2% | GFP response, % of DMSO [5] 98.5% | vesicle binding response [6] 254% | inhibition [7] -7.25% | superoxide response (% of plate) [8] 96.8% | aptamer binding inhibition [9] 1% | response [10] -1.07% | inhibition [11] 12.9% | response [12] 13% | binding (% of control) [13] 99.3% | efflux inhibition (fraction of control) [14] -0.21 | inhibition [15] 6% | differentiation response [16] -21.6%
65.1%: double positive events [6]
